Source: PubChem BioAssay AID2662 (National Center for Advancing Translational Sciences (NCATS), 2010)
The campaign covered roughly 290,000 compounds. About 110 (0.038%) were called active. Another 3% or so got no clear call; they are omitted. The call rests on the fitted dose curve; in most records, active means well fitted inhibition curve with a large enough effect in the polarisation, with a control signal flat (not every such curve was filed as active); inconclusive means small, poorly fitted or top-dose-only effect, or effect the other way, or a change in a side signal; inactive means no such curve, though single readings can be large or run the other way; the % refers to the polarisation. Many of the other results were omitted from the sample, so actives are more common in it than they were.

target: Histone-lysine N-methyltransferase 2A (Homo sapiens) (UniProt Q03164); test: qHTS Fluorescence Polarization Assay for Inhibitors of MLL CXXC domain - DNA interaction; settings: MLL-CXXC / FITC-HOXA9 DNA fluorescence polarization; series mostly up to 115 µM; activity change, negative = inhibition: at the top concentration
Description: NIH Chemical Genomics Center [NCGC] NIH Molecular Libraries Probe Production centers Network [MLPCN] MLPCN Grant: DA027717-01A1 Assay Submitter (PI): John Bushweller NCGC Assay Overview: The MLL (Mixed Lineage Luekemia) gene is involved in chromosomal translocation that results in either acute lymphoid leukemia (ALL) or acute myeloid leukemia (AML). Chromasomal translocation of MLL gene is responsible for the fusion of N-terminal MLL to more than 60 different partner genes in frame. Many of the MLL partner genes contain transcription activation domains or function as transcriptional activators. Despite the heterogeneity of fusion partners, the N-terminus of MLL fusion proteins always consists of the N-terminal menin binding motif and the CXXC domain. The MLL-CXXC domain specifically recognizes unmethylated CpG sequences of the HOX-A gene. Disruption of the MLL-CXXC and HOX-A gene interaction leads to down regulation of HOX-A gene expression and may potentially reverse leukemogenesis. We have miniaturized and optimized an in-vitro assay to screen for inhibitors of the MLL-CXXC domain and HOX-A DNA interaction, which could have utility in MLL fusion leukemias.
The affinity purified MLL-CXXC domain, unlabeled HOX-A9 DNA strand, fluorescein (FLSN) labeled HOX-A9 DNA strand were kindly supplied by the laboratory of Dr. John Bushweller, University of Virginia. All reagents were stored in single use aliquots at -80C. Assay Reagents: Assay buffer: 50 mM TRIS-HCl pH 7.5, 50 mM NaCl, 1 mM DTT. Add 0.05% BSA prior to reaction setup. Assay Procedure: 1.Dispense 1 ul of a 7 uM MLL-CXXC solution prepared in assay buffer into column 1-48. 2.Transfer 23 nl of compounds and unlabeled HOX-A9 per well. 3.Incubate for 5 minutes at ambient. 4.Dispense 1ul of a 50 nM FLSN-HOX-A9 solution prepared in assay buffer into columns 1-48 5.Centrifuge for 30 seconds at 1000 RPM. 6.Incubate for 30 minutes at ambient. 7.Read using the Envision reader fluorescent polarization protocol.
Potency means the concentration at half of the fitted maximal effect.

Sequence of Histone-lysine N-methyltransferase 2A (Homo sapiens) (Q03164 whole entry, looked up, the tested form may be a part): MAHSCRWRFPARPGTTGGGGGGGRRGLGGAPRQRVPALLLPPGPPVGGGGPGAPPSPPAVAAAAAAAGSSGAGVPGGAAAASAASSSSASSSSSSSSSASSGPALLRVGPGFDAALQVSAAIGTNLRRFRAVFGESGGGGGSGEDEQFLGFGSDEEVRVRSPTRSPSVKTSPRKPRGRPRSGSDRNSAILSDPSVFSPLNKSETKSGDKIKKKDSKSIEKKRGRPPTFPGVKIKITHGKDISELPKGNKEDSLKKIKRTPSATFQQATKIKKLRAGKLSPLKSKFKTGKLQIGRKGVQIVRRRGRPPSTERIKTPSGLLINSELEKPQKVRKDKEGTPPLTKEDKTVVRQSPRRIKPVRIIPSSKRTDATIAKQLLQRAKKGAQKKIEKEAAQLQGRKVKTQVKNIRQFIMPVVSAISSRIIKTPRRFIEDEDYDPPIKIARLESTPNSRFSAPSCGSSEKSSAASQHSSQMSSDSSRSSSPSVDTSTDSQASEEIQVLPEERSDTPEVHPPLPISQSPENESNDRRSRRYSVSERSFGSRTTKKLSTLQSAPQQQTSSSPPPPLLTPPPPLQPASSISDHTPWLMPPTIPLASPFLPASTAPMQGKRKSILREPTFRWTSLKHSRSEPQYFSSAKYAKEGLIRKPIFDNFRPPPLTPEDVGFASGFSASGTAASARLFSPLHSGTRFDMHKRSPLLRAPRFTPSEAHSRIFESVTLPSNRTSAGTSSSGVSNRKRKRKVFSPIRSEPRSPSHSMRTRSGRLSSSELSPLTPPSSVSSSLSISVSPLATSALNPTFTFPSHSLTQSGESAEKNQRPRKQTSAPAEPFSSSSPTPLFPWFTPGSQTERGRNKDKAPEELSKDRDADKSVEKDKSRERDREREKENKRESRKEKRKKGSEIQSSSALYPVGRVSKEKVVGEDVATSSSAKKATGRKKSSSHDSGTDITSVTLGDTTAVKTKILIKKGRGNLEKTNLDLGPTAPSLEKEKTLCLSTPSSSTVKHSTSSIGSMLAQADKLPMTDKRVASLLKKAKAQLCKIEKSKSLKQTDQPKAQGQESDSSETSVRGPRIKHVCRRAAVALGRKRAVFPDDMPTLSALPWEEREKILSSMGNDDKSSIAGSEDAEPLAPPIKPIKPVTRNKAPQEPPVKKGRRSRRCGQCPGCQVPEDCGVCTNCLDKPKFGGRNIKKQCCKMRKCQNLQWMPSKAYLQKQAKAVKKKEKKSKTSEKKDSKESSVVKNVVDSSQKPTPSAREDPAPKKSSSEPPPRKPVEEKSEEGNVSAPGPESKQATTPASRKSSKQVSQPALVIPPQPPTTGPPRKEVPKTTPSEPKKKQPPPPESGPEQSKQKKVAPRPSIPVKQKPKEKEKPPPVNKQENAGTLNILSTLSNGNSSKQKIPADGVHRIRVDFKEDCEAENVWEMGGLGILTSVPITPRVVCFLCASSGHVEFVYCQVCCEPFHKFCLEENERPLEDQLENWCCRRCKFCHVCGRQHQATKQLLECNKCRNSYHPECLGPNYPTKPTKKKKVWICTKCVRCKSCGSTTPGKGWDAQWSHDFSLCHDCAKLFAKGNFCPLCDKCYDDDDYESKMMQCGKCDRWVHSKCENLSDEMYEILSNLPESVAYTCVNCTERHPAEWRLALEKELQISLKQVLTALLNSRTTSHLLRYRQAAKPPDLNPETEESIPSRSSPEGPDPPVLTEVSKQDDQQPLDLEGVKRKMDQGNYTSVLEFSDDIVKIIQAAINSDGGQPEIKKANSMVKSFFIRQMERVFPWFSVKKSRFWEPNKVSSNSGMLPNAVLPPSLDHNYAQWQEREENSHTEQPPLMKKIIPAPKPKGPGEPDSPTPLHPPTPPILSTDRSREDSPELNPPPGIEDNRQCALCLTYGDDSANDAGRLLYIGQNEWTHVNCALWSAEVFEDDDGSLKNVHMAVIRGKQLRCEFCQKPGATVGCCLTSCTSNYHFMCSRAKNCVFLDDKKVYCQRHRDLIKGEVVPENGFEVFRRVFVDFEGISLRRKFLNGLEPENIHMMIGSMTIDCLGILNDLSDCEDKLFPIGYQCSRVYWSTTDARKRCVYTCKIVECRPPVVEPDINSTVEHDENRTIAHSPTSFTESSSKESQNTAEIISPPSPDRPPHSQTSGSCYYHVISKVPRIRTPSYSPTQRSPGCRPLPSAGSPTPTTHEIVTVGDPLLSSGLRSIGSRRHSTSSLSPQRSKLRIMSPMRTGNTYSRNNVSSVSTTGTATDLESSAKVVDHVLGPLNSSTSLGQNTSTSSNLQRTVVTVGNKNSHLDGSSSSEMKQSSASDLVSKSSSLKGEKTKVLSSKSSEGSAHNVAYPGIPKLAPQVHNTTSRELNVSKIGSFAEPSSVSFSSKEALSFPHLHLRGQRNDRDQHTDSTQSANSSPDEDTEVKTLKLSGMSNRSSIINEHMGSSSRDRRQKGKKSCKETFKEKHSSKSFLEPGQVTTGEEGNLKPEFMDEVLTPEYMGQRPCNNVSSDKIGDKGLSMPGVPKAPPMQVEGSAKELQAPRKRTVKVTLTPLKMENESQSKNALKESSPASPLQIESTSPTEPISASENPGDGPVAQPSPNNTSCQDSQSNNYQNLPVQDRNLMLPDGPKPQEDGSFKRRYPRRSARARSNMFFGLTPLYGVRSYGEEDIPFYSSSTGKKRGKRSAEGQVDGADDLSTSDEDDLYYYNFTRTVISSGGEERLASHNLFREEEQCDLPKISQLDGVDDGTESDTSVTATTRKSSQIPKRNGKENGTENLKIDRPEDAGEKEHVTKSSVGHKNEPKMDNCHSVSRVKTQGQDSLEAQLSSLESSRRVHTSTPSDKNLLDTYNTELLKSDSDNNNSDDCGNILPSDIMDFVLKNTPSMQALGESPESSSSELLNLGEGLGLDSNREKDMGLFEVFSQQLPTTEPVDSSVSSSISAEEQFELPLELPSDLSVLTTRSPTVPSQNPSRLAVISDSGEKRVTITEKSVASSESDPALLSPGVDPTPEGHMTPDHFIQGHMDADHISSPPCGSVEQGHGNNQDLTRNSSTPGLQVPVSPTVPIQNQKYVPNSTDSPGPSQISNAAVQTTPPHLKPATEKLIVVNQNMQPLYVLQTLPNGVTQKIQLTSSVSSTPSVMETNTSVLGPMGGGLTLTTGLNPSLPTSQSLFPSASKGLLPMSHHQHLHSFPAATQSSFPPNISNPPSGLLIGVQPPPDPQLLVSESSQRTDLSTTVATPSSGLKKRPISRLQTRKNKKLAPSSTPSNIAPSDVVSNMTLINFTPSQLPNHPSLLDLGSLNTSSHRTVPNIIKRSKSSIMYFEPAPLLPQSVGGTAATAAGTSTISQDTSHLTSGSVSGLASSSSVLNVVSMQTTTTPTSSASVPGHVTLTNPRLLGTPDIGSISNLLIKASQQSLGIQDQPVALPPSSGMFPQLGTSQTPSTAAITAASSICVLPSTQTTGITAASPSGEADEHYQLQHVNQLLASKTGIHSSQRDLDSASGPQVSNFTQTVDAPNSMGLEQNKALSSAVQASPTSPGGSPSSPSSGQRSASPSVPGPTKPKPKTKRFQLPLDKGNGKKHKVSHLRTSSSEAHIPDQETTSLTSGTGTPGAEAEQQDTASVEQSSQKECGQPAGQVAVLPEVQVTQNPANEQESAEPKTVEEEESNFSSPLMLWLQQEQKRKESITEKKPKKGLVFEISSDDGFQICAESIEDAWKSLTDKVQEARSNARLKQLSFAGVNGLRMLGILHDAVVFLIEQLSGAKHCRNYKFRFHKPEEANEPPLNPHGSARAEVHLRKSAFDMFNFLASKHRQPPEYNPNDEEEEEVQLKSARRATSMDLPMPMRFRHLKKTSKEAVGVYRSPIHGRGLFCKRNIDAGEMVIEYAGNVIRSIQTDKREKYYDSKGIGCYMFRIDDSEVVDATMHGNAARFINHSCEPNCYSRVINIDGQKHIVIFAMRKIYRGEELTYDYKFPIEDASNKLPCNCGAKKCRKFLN

Row | SMILES | Potency | activity change, negative = inhibition
1 | CN1CCCC(=C(c2cccs2)c2cccs2)C1 | – | 0.874% (inactive)
2 | CC(C)COC(=O)n1c(=O)oc2ccc(S(=O)(=O)N3CCCCC3)cc21 | – | 56.4% (inactive)
3 | O=C(OCC1O[C@@H](OC(=O)c2cc(O)c(O)c(O)c2)[C@@H](OC(=O)c2cc(O)c(O)c(O)c2)[C@@H](OC(=O)c2cc(O)c(O)c(O)c2)[C@@H]1OC(=O)c1cc(O)c(O)c(O)c1)c1cc(O)c(O)c(O)c1 (stereo not given in full) | 31.6 µM (active) | –
4 | CCOC(=O)C(NS(=O)(=O)c1ccc(C)cc1)(C(F)(F)F)P(=O)(OCC(C)C)OCC(C)C (stereo not given) | – | 35.1% (inactive)
5 | COC([CH2][Hg])CNC(=O)c1ccccc1OCC(=O)O (stereo not given) | – | 0.129% (inactive)
